Rows were chosen to be rich in hits. Some 12% of all compounds tested hit in one or more screens of this group.
Pf growth 48h: inhibits P. falciparum growth in the first generation, 48 h. P. falciparum luciferase growth in erythrocytes, 48 h. 310,000 compounds, 5.9% hits. Potency, µM (series often up to 28.7 µM), inactives show at the top dose activity change, negative = inhibition, most hits filed as inhibitors; further: on the % scale 0 is the no-effect control and ±100 the full control effect
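Firefly luciferase activity from engineered P. falciparum reports growth; inhibitors lower the luminescent signal. Cultures contained 2% hematocrit erythrocytes at 0.1% final parasitemia.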
Pf growth 96h: P. falciparum growth inhibition at 96 hours; AID 504834; P. falciparum luciferase reporter growth, 96 h; Potency, µM (top dose mostly 28.7 µM), inactives show at the top dose activity change, negative = inhibition, actives largely listed as inhibitors; 320,000 compounds, 6.9% hits; further: on the % scale 0 is the no-effect control and ±100 the full control effect
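Infected RBCs, 2% Hct / 0.05% parasitemia final; luciferase-reporter P. falciparum; cpd 96 h, 37 C, 5% CO2; luciferase detection reagent; luminescence.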
SARS PLP yeast: SARS-CoV PLP inhibition in yeast; Potency, µM (highest dose often 32.9 µM), without a hit: at the top dose activity, positive = growth rescue, most hits filed as activators; S. cerevisiae expressing SARS-CoV PLpro, growth rescue; 330,000 compounds, 0.19% hits; calls by dose curve; further: 0% is about no effect; nearly all actives have a fitted effect of over 55% in size
Sm TGR inh: blocks Schistosoma mansoni thioredoxin glutathione reductase | AID 485364 | 360,000 compounds, 3% hits | purified TGR, DTNB reduction, TNB absorbance 405 nm | Potency, µM (doses to about 114 µM), inactives show at the top dose activity change, negative = inhibition, usual class: inhibitors | Q962Y6; further: on the % scale 0 is the no-effect control and ±100 the full control effect; nearly all actives have a fitted effect of over 60% in size
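TGR 20 nM + NADPH 100 uM (dispensed conc.), cpd preinc 15 min RT; start with NADPH (500 uM addition) then DTNB (15 mM addition). Kinetic TNB absorbance, 405 nm filter. Four-parameter Hill fit across titration.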
* marks the source's active call; other numbers are inactive results. Unless noted, the call rests on the fitted dose curve; in most records, active means well fitted curve in the direction sought with a large enough effect; inconclusive means small, poorly fitted or top-dose-only effect, or another doubt; inactive means no such curve, though single readings can be large; an effect the other way counts as inactive or inconclusive. Potency means the concentration at half of the fitted maximal effect.

What do the screens show for `CNC(=S)N/N=C/c1c2ccccc2c(Cl)c2ccccc12`?
Pf growth 48h: 2.6µM*; Pf growth 96h: 10µM*; SARS PLP yeast: -7%; Sm TGR inh: -26%

Results for CC(=O)OC1CN2CCC1CC2 (stereo not drawn) ?
Pf growth 48h: -5%; Pf growth 96h: 4.8µM*

Results for Cc1cccc(NC(=O)CSc2nc3c(oc4ccccc43)c(=O)n2C(C)C)c1 ?
Sm TGR inh: 6%

What do the screens show for `Cc1cccc(Nc2nc(N)nc(CSc3nccc(C)n3)n2)c1`?
Pf growth 48h: -9%; Pf growth 96h: inconclusive; SARS PLP yeast: 3%; Sm TGR inh: 0%

How did CC(C)(C)NC(=O)[C@@H]1C[C@@H]2CCCC[C@@H]2CN1C[C@@H](O)[C@H](Cc1ccccc1)NC(=O)[C@H](CC(N)=O)NC(=O)c1ccc2ccccc2n1 do in these assays?
Pf growth 48h: inconclusive; Pf growth 96h: 15µM*; SARS PLP yeast: 2%; Sm TGR inh: 2%

How did CCN(CC)C(=O)CSc1nc2ccccc2c(=O)n1CC do in these assays?
Pf growth 96h: inconclusive; SARS PLP yeast: 4%; Sm TGR inh: 0%

How did Cc1c(C(=O)N(C)c2cccc(C(F)(F)F)c2)sc2nc3n(c(=O)c12)CCCCC3 do in these assays?
Sm TGR inh: 10µM*

What do the screens show for `C=C1c2cccc(O)c2C(O)=C2C(=O)[C@]3(O)C(O)=C(C(N)=O)C(=O)[C@@H](N(C)C)[C@@H]3[C@@H](O)[C@H]12`?
Pf growth 48h: inconclusive; Pf growth 96h: 0.47µM*; SARS PLP yeast: 1%; Sm TGR inh: 35µM*

How did COc1cc(F)ccc1S(=O)(=O)N1CCN(c2ccccc2)CC1 do in these assays?
Pf growth 48h: 8%; Pf growth 96h: inconclusive; SARS PLP yeast: -1%; Sm TGR inh: -1%

Results for COc1ccc(C)cc1NC(=O)Cn1cc(S(=O)(=O)N2CCC(C)CC2)c2ccccc2c1=O ?
Sm TGR inh: 0%

How did CN1CCN(S(=O)(=O)c2ccc(-c3ccc(Cl)cc3)cc2)CC1 do in these assays?
Pf growth 48h: -13%; SARS PLP yeast: 0%; Sm TGR inh: 4%

What do the screens show for `Cc1ccccc1-c1nc(CNC(=O)Nc2ccccc2)c(C)o1`?
Sm TGR inh: 4%

What do the screens show for `COC(=O)C1=C(c2ccc(F)cc2OCc2ccccc2)C[C@@H]2CC[C@H]1N2C(=O)NCc1cc(C)oc1C(F)(F)F`?
SARS PLP yeast: -2%

Results for CC1CCN(C(=O)c2ccc3c(c2)OCO3)CC1 ?
Pf growth 48h: 0%; Pf growth 96h: 13µM*; SARS PLP yeast: 1%; Sm TGR inh: 15%

Results for CC(C)[C@@]1(NC(=O)[C@H]2CC3c4cccc5[nH]cc(c45)C[C@H]3N(C)C2)O[C@@]2(O)C3CCCN3C(=O)[C@@H](Cc3ccccc3)N2C1=O (stereo partly drawn) ?
Pf growth 48h: 1.5µM*; Pf growth 96h: 8.5µM*

What do the screens show for `O=C(Nc1nc2ccccc2[nH]1)c1ccccc1F`?
Pf growth 48h: inconclusive; Pf growth 96h: 10µM*; SARS PLP yeast: -32%; Sm TGR inh: 9%

How did O=C(Nc1ccc(Cl)cc1)OC1CN2CCC1CC2 (stereo not drawn) do in these assays?
Pf growth 48h: 47%; Pf growth 96h: 36%; SARS PLP yeast: 0%; Sm TGR inh: 11%

How did C/C(=N\Nc1cc(C)nc(-c2ccccc2)n1)c1cccc([N+](=O)[O-])c1 do in these assays?
Pf growth 48h: 12µM*; Pf growth 96h: 0.41µM*; SARS PLP yeast: -1%; Sm TGR inh: 0%

Results for CCN1C(=O)C(Cc2nc3ccccc3c(=O)n2-c2ccccc2)c2cc(Br)ccc21 (stereo not drawn) ?
Sm TGR inh: 1%

What do the screens show for `CCOC(=O)C1CCN(C(c2cccnc2)c2c(NC(=O)c3ccco3)sc(C)c2C)CC1` (stereo not drawn)?
Pf growth 48h: 0.29µM*; Pf growth 96h: -4%; SARS PLP yeast: 7%; Sm TGR inh: 7.9µM*

What do the screens show for `N#C/C(=C\c1cn(-c2ccccc2)nc1-c1cc2ccccc2o1)c1nc2ccccc2[nH]1`?
Pf growth 48h: 1µM*; Pf growth 96h: 0.66µM*; SARS PLP yeast: -4%; Sm TGR inh: 3%

What do the screens show for `CCCCn1c(NCc2ccc3c(c2)OCO3)nc2ccccc21`?
Pf growth 48h: inconclusive; Pf growth 96h: inconclusive; SARS PLP yeast: 10%; Sm TGR inh: 0%

How did CCOc1ccc(C(=O)NC2C(=O)N3C(C(=O)O)=C(COC(C)=O)CSC23)cc1OCC (stereo not drawn) do in these assays?
Pf growth 48h: inconclusive; Pf growth 96h: 18%; SARS PLP yeast: -2%; Sm TGR inh: 22µM*

Results for CCC(C)Nc1nc(-c2cccc(OC)c2O)nc2ccccc12 (stereo not drawn) ?
Pf growth 48h: -15%; Pf growth 96h: inconclusive; SARS PLP yeast: 9%; Sm TGR inh: -11%

What do the screens show for `CCOC(=O)C1CCN(C(=O)CS(=O)Cc2nc(-c3ccc(C)cc3)oc2C)CC1` (stereo not drawn)?
Pf growth 96h: 34%; SARS PLP yeast: 10%; Sm TGR inh: 4µM*

What do the screens show for `COc1ccc(CNC(=O)Cc2c(C)c3c(cc(C)c4c(C)c(C)oc43)oc2=O)cc1OC`?
Sm TGR inh: -1%

How did COc1ccc(Cl)cc1S(=O)(=O)N(C)CC(=O)NCc1ccc2c(c1)OCO2 do in these assays?
Pf growth 48h: 10%; Pf growth 96h: inconclusive; SARS PLP yeast: 0%; Sm TGR inh: 5%

How did COc1ccc(/C=C/C(=O)c2ccc([N+](=O)[O-])o2)cc1 do in these assays?
Pf growth 48h: inconclusive; Pf growth 96h: 20%; SARS PLP yeast: -4%; Sm TGR inh: inconclusive

How did CC(C)(C)N(Cc1ccccc1)C(=O)COC(=O)CN1C(=O)NC2(CCCC2)C1=O do in these assays?
Pf growth 48h: -8%; Pf growth 96h: inconclusive; SARS PLP yeast: -3%; Sm TGR inh: -1%

What do the screens show for `Cn1cnnc1SCC(=O)NNC(=O)c1ccc([N+](=O)[O-])cc1`?
SARS PLP yeast: 17%

Results for O=C(NC1CCCCC1)C1CCN(C(=O)c2ccc(Cl)cc2)CC1 ?
Pf growth 48h: -8%; Pf growth 96h: 13%; SARS PLP yeast: 4%; Sm TGR inh: 1%

Results for OCCN1CCN(CCC=C2c3ccccc3Sc3ccc(Cl)cc32)CC1 ?
Pf growth 48h: inconclusive; Pf growth 96h: 4.5µM*

What do the screens show for `CC(NCc1ccc(Cl)cc1)C(O)c1ccccc1` (stereo not drawn)?
Pf growth 48h: 2.6µM*; Pf growth 96h: 3.7µM*; SARS PLP yeast: -2%; Sm TGR inh: 6%
